Screening results (PubChem)
ULK1 inh: ULK1 kinase inhibitors, primary screen, biochemical, AlphaScreen. AlphaScreen Atg13 phosphorylation by ULK1, luminescence. inhibition, % at 5.96 µM. hit rate 1.9% among 30,000; in the data active means inhibition above about 43%;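 further: 0% = median of compound wells and 100% = no enzyme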
ASK1 inh: ASK1 kinase inhibitors, primary screen, biochemical, AlphaScreen; Mitogen-activated protein kinase kinase kinase 5 (Homo sapiens), Q99683; AlphaScreen MKK6 phosphorylation by ASK1, luminescence; inhibition, % at 7.44 µM; hit rate 0.99% among 22,000; in the data active means inhibition above about 35%;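 further: 0% = median of compound wells and 100% = no enzyme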
* = called active by the depositor; / = no result shown. Sampled rows, rich in hits. Any-hit rate of the full collection: about 2.5%.

SMILES	ULK1 inh	ASK1 inh
O=C(NN=C1CCC(=NNC(=O)c2ccccn2)CC1)c1ccccn1	-2	/
Cc1cccc(S(=O)(=O)NCCc2csc(-c3cccc(F)c3)n2)c1	-14	/
FC(F)(F)c1ccc(Nc2nc(Nc3ccc(N4CCOCC4)cc3)c3[nH]cnc3n2)cc1	29	25
O=C(Cc1ccsc1)Nc1ccc2cnn(-c3cccc(C(=O)NCCN4CCOCC4)c3)c2c1	-12	-14
O=C(Nc1ccc2c(c1)OCO2)c1cccc(NC2CCC(O)CC2)n1 (centres undefined)	4	8
c1cncc(CNc2nc(Nc3ccc(N4CCOCC4)cc3)c3ncn(C4CCCCC4)c3n2)c1	62*	-22
O=C(c1ccc(Nc2nccc(-c3ccc4nc(C5CC5)[nH]c(=O)c4c3)n2)cc1)N1CCCC1	84*	-71
CCn1cc(-c2ccc3cnc(Nc4ccc(-n5cnc(N6CCOCC6)n5)cc4)nc3c2Cl)cn1	78*	3
Oc1ccc(CCNc2nc(Nc3ccccc3)nc3c2ncn3-c2ccccc2)cc1	-33	16
O=C1CCCN1CCn1cnc2c(Nc3ccc(N4CCOCC4)cc3)nc(Nc3ccc(C(F)(F)F)cc3)nc21	-25	-1
CCN(CC)c1nc(NCCN(C(C)C)C(C)C)nc(Nc2cc(OC)c(OC)c(OC)c2)n1	2	-12
c1ccc(CN2CCC(Nc3nc(N4CCOCC4)nc4c3ncn4C3CCCCC3)CC2)cc1	2	8
c1ccc(OCCNc2nc(Nc3ncccn3)nc3nc[nH]c23)cc1	5	9
NC(=O)c1ccc(-c2cccc(C(=O)NC3CC3)c2)cc1	-16	-20
CNC(=O)c1cc(F)ccc1Nc1cc(Nc2cccc(OC)c2)ncc1C(F)(F)F	84*	0
COc1cc(C=NNC(=O)c2ccncc2)ccc1O	13	/
NC(=O)c1cnccc1Nc1ccnc(Nc2ccc(N3CCOCC3)cc2)c1	44*	8
Fc1cnc(Nc2ccc(CN3CCCCC3)cc2)nc1-c1cc(N2CCOCC2)cc(C(F)(F)F)c1	-14	8
S=c1nccc(-c2cccnc2)[nH]1	8	/
Cc1noc(C)c1-c1nc2ncnc(NCCc3ccc(O)cc3)c2[nH]1	-9	5
Cc1cnc(Nc2ccc3ncccc3c2)nc1NCCCN1CCCC1=O	69*	-13
O=C1CCCN1CCCNc1nc(N2CCOCC2)nc2c1ncn2-c1ccsc1	4	0
CNC(=O)c1ccccc1Nc1cc(Nc2ccc(C(=O)N(C)C)cn2)ncc1C(F)(F)F	89*	-8
CN1C(=O)Cc2cc(NC(=O)COc3ccc(F)cc3)ccc21	-6	/
CNC(=O)c1ccccc1Nc1cc(Nc2ccc(C(=O)N3CC[C@H](O)C3)cc2OC)ncc1C(F)(F)F	88*	8
SMILES	ULK1 inh	ASK1 inh
CC(C)n1cnc2c(NCc3nc4ccccc4[nH]3)nc(Nc3ccc4ncccc4c3)nc21	45*	2
CCN(CC)C(=O)C1CCCN(c2nc(C)cc(NC3CCN(Cc4ccccc4)CC3)n2)C1 (centres undefined)	-26	-8
Cc1ccc(-c2ncn(-c3ccc(Nc4nccc(-c5cc(F)cc(N(C)C)c5)n4)cc3)n2)cn1	-25	-15
COc1cc(Nc2nc(Nc3ncccn3)ncc2C)cc(OC)c1OC	29	-5
N[C@H](C(=O)O)[C@H](O)c1ccc(O)c(O)c1	89*	/
CC(C)n1cc(-c2ccc3cnc(Nc4ccc(-n5cnc(N6CCOCC6)n5)cc4)nc3c2Cl)cn1	53*	3
COc1ccc(-c2ncc(C)c(Nc3cc(OC)c(OC)c(OC)c3)n2)cc1	67*	22
O=S(c1cc(Cl)cc(Cl)c1O)c1cc(Cl)cc(Cl)c1O	6	/
O=C(Cc1cn(-c2ccc(NCCCN3CCCC3=O)nn2)c2ccccc12)Nc1ccccc1	2	-3
c1ccc(Nc2nc(NC3CC3)c3[nH]cnc3n2)nc1	-9	-10
CC(=O)Nc1ccc(Nc2nc(Cl)nc3c2ncn3C(C)C)cc1	47*	-19
FC(F)(F)c1cccc(CNc2nc(Nc3ccccn3)nc3c2ncn3C2CCCCC2)c1	1	4
O=C(NC1CC1)c1cccc(Nc2cnccn2)c1	-4	-2
c1ccc(CN2CCC(Nc3nc(N4CCOCC4)nc4nc[nH]c34)CC2)cc1	-18	1
COc1cc(Nc2nc(Nc3nccc4ccccc34)nc3c2ncn3-c2ccccc2)cc(OC)c1OC	6	3
CN(C)CCCO[C@@H]1[C@H]2OC(C)(C)O[C@H]2O[C@@H]1C(O)CO (some centres undefined)	-1	/
N#C/C(=C\N1CCOCC1)C(N)=O	-15	/
CNC(=O)c1ncccc1Nc1cc(Nc2ccc(C(=O)N(C)C)cn2)ncc1C(F)(F)F	56*	7
CC(=O)Nc1ccc(NC(=O)c2cccc(Nc3ccc(-n4ccnc4)cc3)n2)cc1	16	-2
Cn1cc(-c2ccc3cnc(Nc4ccc(-n5cnc(C(C)(C)C)n5)cc4)nc3c2)cn1	10	-3
Cc1cncc2cccc(S(=O)(=O)N3CCCN(C(=O)CN)C[C@@H]3C)c12	67*	3
COc1cc(Nc2nc(-c3ccc(C(=O)NC4CC4)cc3)nc3c2ncn3C2CCCCC2)cc(OC)c1OC	16	34
CC(=O)c1cccc(-c2nc(NCc3ccccc3)c3[nH]cnc3n2)c1	-2	-1
CC(C)n1c(N2CCC(N3CCOCC3)CC2)nc2c(NCCCN3CCCC3=O)ncnc21	-2	-9
COc1ccc(-c2cc(C(F)F)nn2-c2ccc(S(N)(=O)=O)cc2)cc1F	-12	/
SMILES	ULK1 inh	ASK1 inh
CC(C)n1cnc2c(Nc3ccc(N4CCOCC4)cc3)nc(Nc3ccccc3)nc21	56*	15
c1cc(-n2cnc3c(Nc4ccc(N5CCOCC5)cc4)nc(Nc4ccc(N5CCOCC5)cc4)nc32)cs1	20	20
Cc1nc(C)n(-c2ccc(Nc3cc4cc(-c5cn[nH]c5)ccc4cn3)cc2)n1	81*	-35
Cc1ncn(-c2ccc(Nc3nccc(-c4ccc(N5CCC6(CC5)OCCO6)c(C#N)c4)n3)cc2)n1	-1	1
Cc1c(Cl)cccc1NC(=O)Cc1csc(NC(=O)/C=C/c2ccccc2)n1	3	/
COc1ccc(CCNC(=O)c2csc(-c3ccc(OC)cc3)n2)cc1	-20	-16
c1cc(-c2cc(NCCCn3ccnc3)nc(-c3ccncc3)n2)ccn1	2	/
N[C@@H](Cc1ccc(Br)cc1)C(=O)N1CCC(c2nc(-c3ccncc3)no2)CC1	72*	8
O=C(Nc1ccc(N2CCOCC2)cc1)c1cccc(Nc2ccc(-n3ccnc3)cc2)n1	50*	-3
O=C(CCl)Nc1ccc(CN2CCCC2)cc1	66*	/
COc1ccc(-c2nc3ncnc(Nc4ccc(NC(C)=O)cc4)c3[nH]2)cn1	-7	9
CC[C@@H](C(=O)[C@@H](C)[C@@H](O)[C@H](C)CCc1ccc(C)c(O)c1C(=O)O)[C@H]1O[C@](CC)([C@H]2CC[C@](O)(CC)[C@H](C)O2)C[C@@H]1C	70*	/
O=C(Nc1nc2c(s1)CN(Cc1ccccc1)CC2)C1CCCCC1	0	/
COc1cccc(CN(C(=O)c2nc3ccc(-c4cn[nH]c4)cc3s2)C2CC2)c1	-7	-5
CCN(CC)C(=O)C1CCCN(c2cccc(C(=O)Nc3ccc(N4CCOCC4)cc3)n2)C1 (centres undefined)	52*	-24
O=C(Cc1cn(-c2ccc(Cl)nn2)c2ccccc12)NC1CC1	12	-7
COc1cccc(CN(CCN)C(=O)Nc2ccc(-c3cn[nH]c3)cc2OCCCO)c1	78*	20
O=C(O)c1cc(O)ccc1O	4	/
